# PubChem BioAssay (NCATS)
# Results filed as inconclusive are left out. Active and inactive are the calls of the source. The call rests on the fitted dose curve; in most records, active means well fitted cell-killing curve with a large enough effect; inconclusive means small, poorly fitted or top-dose-only effect; inactive means flat fitted curve, though single readings scatter.
# Experiments:
# [1] = HPAF-II Cancer Cell Toxicity qHTS against the NCATS CANVASS Library (AID 1347346); settings: HPAF-II viability, CellTiter-Glo ATP luminescence, 72 h; series mostly up to 38.3 µM; further: nearly all actives have a fitted effect of over 55% in size
# In short: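 First, HPAF-II cells are plated (1000 cells/well) and held 4 h at 37 degrees C. Next, compounds are pin-transferred as an 11-point series. After 72 h, CellTiter-Glo is added and luminescence measured.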
# [2] = A2780 Cisplatin Sensitive Ovarian Cancer Cell Toxicity qHTS against the NCATS CANVASS Library (AID 1347353); settings: A2780 ovarian cancer viability, ATPLite luminescence, 72 h; series mostly up to 46.1 µM; further: nearly all actives have a fitted effect of over 60% in size
# From the text: Natural products and their derivatives continue to be wellsprings of nascent therapeutic potential. However, many laboratories have limited resources for biological evaluation, leaving their previously isolated or synthesized compounds largely or completely untested. To address this issue, the Canvass library of natural products was assembled (https://tripod.nih.gov/canvass), in collaboration with academic and industry researchers, for quantitative high-throughput screening (qHTS) across a diverse set of cell-based and biochemical assays. The pure (>85% purity by liquid chromatography/mass spectrometry [LC/MS]) Canvass library of 346 natural products were submitted by 45 academic laboratories and companies around the world. We collected pure natural products to circumvent deconvolution and structure elucidation due to time and resource limitations. The library was formatted into 1536-well plates and evaluated in 50 qHTS (in an 11-pnt concentration series) bioassays with broad scope of disease-relevant mechanisms. The resulting data set from 50 different assays was then systematically analyzed to identify overall trends and specific natural products with interesting biological activities. […]
# Cancer Cell Toxicity protocol 1. […] Luminescence signal was acquired via the ViewLux plate reader (PerkinElmer) using a clear filter, 2 second exposure and 2x binning settings.
Structure (SMILES),outcome [1],outcome [2]
CC(C)c1ccc2c(c1)CCC1[C@](C)(C(=O)O)CCC[C@]21C (stereo partly drawn),inactive,inactive
C/C(=C\CC/C(C)=C/CC[C@]1(C)CCc2cc(O)cc(C)c2O1)CC/C=C(\C)C(=O)O,inactive,–
